# Screens (PubChem)
# Compounds with a hit are over-represented: about 2.7% of the library has one in this group of screens.
# TGFb SMAD3 inh = inhibitors of TGF-b signaling; HepG2 CAGA-GFP TGF-b/SMAD3 reporter, GFP fluorescence, 18 h; TGF-beta stimulated, 500 pg/mL final; Potency, µM (series often up to 46.1 µM), for inactives: at the highest dose activity, negative = inhibition, actives largely listed as inhibitors; 1.2% of 410,000 active; AID 588855; note: % is set by controls: 0 for no effect and ±100 for the full control effect; nearly all actives have a fitted effect of over 65% in size
#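 Inhibition of TGF-beta-driven CAGA-GFP reporter expression in HEPG2 cells is measured by cellular GFP fluorescence after 18 h stimulation with 500 pg/mL recombinant TGF-beta in 1% FBS medium at 37 degrees C.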
# S2 tox = cell viability loss in ATXN counter-screen. S2 cells (HEK-293 line with an ATXN2-luciferase reporter) viability, CellTiter-Fluor protease fluorescence, 24 h. Potency, µM (doses to about 56.7 µM), most hits filed as cytotoxic. 0.49% of 400,000 active. AID 651635; note: nearly all actives have a fitted effect of over 40% in size
# ATXN2 expr inh = reduces ATXN2 reporter expression in HEK-293 cells. HEK-293 ATXN2-luciferase reporter, luminescence, 24 h. 0.72% of 360,000 active. Potency, µM (doses to about 57 µM), for the others: top-dose activity change, negative = inhibition, most hits filed as inhibitors. AID 1745845; note: % is set by controls: 0 for no effect and ±100 for the full control effect; nearly all actives have a fitted effect of over 55% in size
#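 qHTS (up to 57 uM final) was run with 24 h compound exposure of reporter cells at 37 °C. Each well was multiplexed: SteadyGlo luminescence measured ATXN2-luciferase expression after a fluorogenic Gly-Phe-AFC viability readout (25 uM final).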
# HepG2 tox = HepG2 cytotoxicity, counter-screen for TGF-b inhibitors; 0.76% of 410,000 active; Potency, µM (doses to about 46.1 µM), without a hit: top-dose activity change, negative = cytotoxicity, most hits filed as cytotoxic; HepG2 CAGA-GFP viability, ATP luminescence, 18 h
#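 HepG2 CAGA-GFP cells (1000/well, DMEM with 1% FBS) received compound, then TGF-beta at 500 pg/mL final, and were incubated 18 hours at 37 degrees C. Viability was read by CellTiter-Glo luminescence. Media-only wells were set as complete cell-killing and DMSO as no toxicity.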
# ALOX12 inh = inhibitors of human 12S-lipoxygenase ALOX12. purified 12hLO, xylenol orange hydroperoxide absorbance. P18054. Potency, µM (series often up to 108 µM), for the others: at the top dose activity change, negative = inhibition, most hits filed as inhibitors. 1.1% of 580,000 active; note: % is set by controls: 0 for no effect and ±100 for the full control effect
# Target sequence (P18054 whole entry, looked up): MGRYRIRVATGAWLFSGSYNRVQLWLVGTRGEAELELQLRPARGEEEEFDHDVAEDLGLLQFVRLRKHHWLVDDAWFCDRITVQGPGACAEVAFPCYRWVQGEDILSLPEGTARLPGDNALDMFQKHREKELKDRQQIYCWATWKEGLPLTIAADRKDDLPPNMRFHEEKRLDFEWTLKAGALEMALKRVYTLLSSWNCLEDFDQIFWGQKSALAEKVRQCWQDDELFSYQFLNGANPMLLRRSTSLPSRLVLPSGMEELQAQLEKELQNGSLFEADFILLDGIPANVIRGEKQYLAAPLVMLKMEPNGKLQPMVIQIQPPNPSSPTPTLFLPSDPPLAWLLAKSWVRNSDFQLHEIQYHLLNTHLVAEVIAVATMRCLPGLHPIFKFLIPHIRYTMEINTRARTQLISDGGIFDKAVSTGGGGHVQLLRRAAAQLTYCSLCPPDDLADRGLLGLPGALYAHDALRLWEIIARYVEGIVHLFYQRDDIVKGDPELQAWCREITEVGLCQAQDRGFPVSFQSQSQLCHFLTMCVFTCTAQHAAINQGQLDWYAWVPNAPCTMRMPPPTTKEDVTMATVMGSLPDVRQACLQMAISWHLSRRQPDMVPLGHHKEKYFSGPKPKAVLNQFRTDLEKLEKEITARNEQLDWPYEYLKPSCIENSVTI
#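 Purified human 12hLO (150 nM final) in 25 mM Hepes, 0.01% Triton X-100, pH 7.0 was preincubated 15 min at room temperature with compound. Then 40 uM arachidonic acid was added, 30 min. Hydroperoxide was read by Fe-XO absorbance ratio 573/405 nm.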
# The depositor's hits bear a star; i = inactive; u = inconclusive; x = no result shown; ! = not confirmed by another sample; [ ] = another dose, or the depositor's remark. Calls come from the whole dose curve; as a rule, active = well fitted curve in the direction sought with a large enough effect; inconclusive = small, poorly fitted or top-dose-only effect, or another doubt; inactive = no such curve, though single readings can be large; an effect the other way counts as inactive or inconclusive. Potency is the fitted concentration of half-maximal effect.
SMILES,TGFb SMAD3 inh,S2 tox,ATXN2 expr inh,HepG2 tox,ALOX12 inh
COc1cccc(CNC(=O)c2cc3cc(C)ccc3[nH]2)c1,x,x,x,x,1%
CCOc1ccccc1-n1c(SCC(=O)Nc2ccc(CC)cc2)nc2n[nH]c(C)c2c1=N,u,20µM*,u,10%,x
COc1cc(CN(C)CC2CCCN(CCc3ccccc3F)C2)cc(Cl)c1OC (stereo not given),-18%,18µM*,u,-46%,u
O=C1/C(=C\c2ccco2)CCC/C1=C\c1ccco1,-20%,i,76%,-33%,25µM*
CNCCO,x,x,x,x,-3%
COc1ccc(S(=O)(=O)N2CCn3cccc3C2c2ccc(C)cc2)cc1C (stereo not given),x,x,x,x,0%
COc1ccc(/C=C/C(=O)c2oc3ccc(F)cc3c2C)cc1,-4%,i,6%,-8%,x
CCc1ccc(NCc2cc(=O)n3[nH]c(-c4ccccc4)nc3n2)cc1,x,x,x,x,8.9µM*
C=CCNCc1ccsc1,x,x,x,x,-24%
CN(C)c1ccc(C2CC(c3cccc(NS(C)(=O)=O)c3)=NN2C(=O)c2ccccc2)cc1 (stereo not given),1%,i,-14%,-24%,28µM*
CCCCS(=O)(=O)/C=C\C=C/S(=O)(=O)CCCC,u,8.9µM*,7.1µM*,-79%,x
O=C(CN1C(=O)c2ccccc2S1(=O)=O)c1ccccc1Cl,x,x,x,x,8%
Cc1nc2cc(NC(=O)c3ccc(C(C)(C)C)cc3)ccc2o1,x,x,x,x,48%
CN(C)CC(=O)N1Cc2ccccc2CC2(CCN(Cc3ccccc3)C2)C1 (stereo not given),x,x,x,x,0%[6.33 µM]
FC(F)(F)Sc1ccc(NC(=S)NCc2ccccc2)cc1,u,u,x,-125%,40µM*
CC(C)OCCCNC(=O)c1cc(C2CC2)nc2onc(C3CCCN3)c12 (stereo not given),x,x,x,x,-3%[6.33 µM]
CC(C)(C)OC(=O)NCCCC[C@H](NC(=O)c1[nH]cnc1C(=O)Nc1ccc(Cl)cc1)C(=O)OC(C)(C)C,14µM*,u,u,-35%,x
CC(C)CCCC(C)NC(=O)C1CCN(c2ncnc3nc[nH]c23)CC1 (stereo not given),x,x,x,x,6%
O=C(NCCCn1ccnc1)c1nn2c(C(F)(F)F)cc(-c3ccc(Br)cc3)nc2c1Cl,18%,u,u,5.6µM*,4%
Cc1cc(C(=O)NCCCOC(C)C)c2c(C3CCCN3)noc2n1 (stereo not given),x,x,x,x,14µM*
CC1CCCN(CCCNC(=O)c2ccc3c(c2)N(Cc2ccc(Cl)cc2)C(=O)c2ccccc2S3(=O)=O)C1 (stereo not given),u,x,x,20µM*,u
FC(F)(F)c1cccc(NC(=S)NC(c2ccccc2)c2ccccc2)c1,u,i,u,-48%,35µM*
Cc1cc(NCc2ccccc2)n2ncc(-c3ccccc3)c2n1,20%,i,181%,3%,2%
CCc1cccc(CC)c1NC(=S)NC(C)c1ccccc1 (stereo not given),-22%,u,x,-31%,40µM*
COc1cc2c3nnc(-c4ccccc4)c-3cn(Cc3ccc(F)cc3)c2cc1OC,7%,x,u,22µM*,u
SMILES,TGFb SMAD3 inh,S2 tox,ATXN2 expr inh,HepG2 tox,ALOX12 inh
O=C(N/N=C/c1ccc(Cl)cc1Cl)c1ccncc1,-10%,u,x,-19%,0%
Cc1cccc(OCCOc2ccccc2C=C(C#N)C#N)c1,10µM*,u,3%,-83%,-17%
COc1ccc(Nc2cnc3ccc(-c4cccc(CO)c4)nn23)cn1,x,x,x,x,-1%[176 µM]
O=C1Nc2ccccc2NC(c2cccc(Br)c2)=C1N(C(=O)C(=O)c1cccs1)c1ccccc1,x,x,x,x,-10%
Cc1ccc(-n2ncc3c(NCCc4ccccc4)ncnc32)cc1,3%,i,46%,-16%,28µM*
Cc1ccc(-c2nc(Cn3nnc(-c4ccccc4C)n3)cs2)cc1,x,x,x,x,9%
CCOC(=O)c1ccc(N2C(=O)c3[nH]nc(-c4ccc(OC)cc4)c3C2c2cccc(O)c2)cc1 (stereo not given),16µM*,x,u,10µM*,0%
CN(Cc1ccc(-c2ccccc2)cc1)Cc1nccs1,x,x,x,x,37%[176 µM]
Cc1ccc(C23CC4CC(CC(CN)(C4)C2)C3)cc1,u,u,-9%[11.3 µM],-87%,-14%
CCN(CC)S(=O)(=O)c1cccc(NCc2ccccc2C#N)c1,x,x,x,x,-27%
CCOc1cc(C)c(C(C)C)cc1S(=O)(=O)n1ccnc1C,x,x,x,x,48%
O=C(Nc1ccc(Cl)cc1)c1cccc(S(=O)(=O)C2CCS(=O)(=O)C2)c1 (stereo not given),x,x,x,x,-8%
CSc1nnc(NC(=O)c2cc(=O)c3cc(C)cc(C)c3o2)s1,1%,25µM*,-11%,7%,-32%
CN(Cc1cnccn1)Cc1ccccc1OCC(O)CN(C)C1CCCCC1 (stereo not given),x,x,x,x,62%
CN(CC(=O)Nc1ccccc1Cl)CC(=O)N1CCC(Cc2ccccc2)CC1,x,x,x,x,-8%
CC[N+](C)(C)c1ccc(/C=C/c2ccc3ccccc3n2)cc1,6.3µM*,x,x,-56%,x
COc1ccccc1CNC(=O)C1CC2Cn3c(nc4cc(Cl)c(Cl)cc43)C2N1C (stereo not given),-21%,u,-2%,-40%,11µM*
COc1cc(NC(=O)C2(n3cnnn3)CCCCC2)cc(OC)c1OC,x,x,x,x,60%
Cc1ccc(NC(=S)N(Cc2ccc(Br)cc2)Cc2ccc(C(=O)O)cc2)cc1C,4%,i,9%,-19%,40µM*
Cc1ccc(C(=O)C(C)OC(=O)c2cc3ccccc3[nH]2)cc1 (stereo not given),x,x,x,x,-20%
Cc1ccc(NC(=O)C2C3CC/C=C\CC/C=C/CCC32)cc1C (stereo not given),x,x,x,x,-31%
Cc1noc(C)c1[S+](=O)([O-])N1CCC2(CC1)OCCN(Cc1ccccc1)C2=O,x,x,x,x,17%[176 µM]
CC(=O)NC1(C)CCN(Cc2cccc(-c3ccc4c(ccn4C)c3)c2)C1 (stereo not given),x,x,x,x,32µM*
COc1cccc(CN2C(=O)CCCCC2C(=O)NCCc2nc3ccccc3n2C)c1 (stereo not given),x,x,x,x,28%
CCN(CC)S(=O)(=O)c1cccc(C(=O)N/N=C(\C)c2ccc(O)cc2O)c1,21%,x,2.4µM*,-29%,-4%
CC(Nc1nc(N2CCCCC2)nc2ccccc12)c1ccccc1 (stereo not given),u,x,x,13µM*,u
O=C(/C=C/c1cccc([N+](=O)[O-])c1)c1ccco1,-26%,u,-33%,-45%,-6%
